Bioassay records: PubChem BioAssay, National Center for Advancing Translational Sciences (NCATS)
The full list was thinned out, with hits kept by preference.
KDM5B inh: Primary screen for KDM5B Histone Demethylases FDH-coupled qHTS | KDM5B demethylase, FDH-coupled NADH fluorescence (FDH is formaldehyde dehydrogenase) | 220,000 compounds, 2.6% hits | Potency, µM (doses to about 57.7 µM), actives largely listed as inhibitors; active means well fitted inhibition curve with a large enough effect; further: 0% is about no effect; nearly all actives have a fitted effect of over 70% in size
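Coupled FDH/NAD⁺ fluorescence readout. KDM5BΔAP 200 nM final; compound titration, 10 min RT preincubation; substrate mix 12.5 µM H3K4me3, 25 µM 2-OG, 50 µM Fe(II), 100 µM ascorbate, 0.25 mM NAD⁺, 0.25 U/mL FDH; ΔRFU over 30 min.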
Starred values were filed as active, the others as inactive; i = inactive. Potency means the concentration at half of the fitted maximal effect.

SMILES	KDM5B inh
COc1ccc(C2(C(=O)N3C[C@@H](Oc4cccnc4)C[C@H]3C(=O)NC3CC3)CC2)cc1	i
COc1ccccc1-c1onc(C)c1C(=O)NCc1cccc(C)c1	i
O=C(Nc1ccc(Cl)cc1Cl)c1cccn2nccc12	32µM*
Cc1ccc(Nc2nc(-c3ccc4[nH]c(=O)oc4c3)cs2)cc1F	i
O=C(O)C[C@@H]1CCN(C(=O)c2ccnc(Cl)c2)C[C@@H]1CCN1CCN(c2cccc(C(F)(F)F)c2)CC1	i
CCOC(=O)c1c(C)[nH]c(C(=O)C(C)N(C)Cc2ccc(OC)c(F)c2)c1C (centres undefined)	i
COc1ccc(CNC(=O)c2sc(-c3ccc(C)cc3)nc2C)cc1	i
COc1ccc(Cc2nc3nccc(-c4ccc(OC)c(OC)c4)n3n2)cc1	20µM*
Cc1cc(C)c(CNC(=O)c2cc(-c3ccccc3C)cc3c2OCCN3C(C)C)c(=O)[nH]1	32µM*
COc1ccc2[nH]c(=O)c(COC(=O)c3ccccc3F)cc2c1	i
CC(=O)N1CC2(CCN(Cc3cncn3C3CC3)CC2)CC1C(=O)O (centres undefined)	i
O=C(CCc1nc2ccccc2[nH]1)N1CCCOC(Cn2cccn2)C1 (centres undefined)	i
Clc1ccc(OCc2ccc(-c3nc(-c4ccc(Br)o4)no3)o2)cc1	i
C[C@H](NC(=O)CCn1ccc2ccc(F)cc21)C(=O)O	i
CCc1nc(NC(=O)C2CC(=O)N(c3n[nH]c4cccc(F)c34)C2)sc1C (centres undefined)	i
COC(=O)C(C)Oc1ccc2cc(-c3ccc(OC)c(OC)c3)c(=O)oc2c1 (centres undefined)	i
O=C(Cn1cccc1-c1nc(-c2ccccc2)no1)NCc1ccc(Cl)cc1	i
Cc1ccc(C)c(C(C)NC(=O)c2cccc(F)c2)c1 (centres undefined)	i
CSc1nnc(-c2ccccc2NC(=O)c2ccc(C)c(S(=O)(=O)N3CCCCCC3)c2)o1	i
COc1ccc(C(=O)N2CCCN(c3nc4ncccc4o3)CC2)cc1	i
COc1cccc(NC(=O)Nc2cccc(-c3ccc(N4CCOCC4)nn3)c2)c1	i
O=C1c2cnc(-c3cccc(CO)c3)nc2OCCN1c1ccccc1	i
Nc1nc(Nc2ccc(F)c(Cl)c2)sc1C(=O)c1ccccc1	i
O=C(NC1CCCC1)C1CCCN(C2CCN(C3Cc4ccccc4C3)CC2)C1 (centres undefined)	32µM*
Cc1ccc(Nc2nc(N)nc(COc3ccccc3C(N)=O)n2)cc1	i
SMILES	KDM5B inh
O=C(Cn1c(=O)nc(-c2ccccc2)c2cc(Cl)ccc21)NCc1ccccc1	i
Cc1cc2nc(/C=C/c3cccc(O)c3)sc2cc1C	i
COc1ccc(C(=O)NCc2nnc3ccc(-c4ccc(C)c(C)c4)nn23)cc1	20µM*
O=C1CC2(CCN(CC3CCCCC3)CC2)Oc2ccccc2N1c1ccccc1	i
NC(=O)c1cccnc1N1CCC2(CCCN(Cc3ccccc3F)C2)C1 (centres undefined)	i
O[C@@H]1CCN(c2nccc(C3(c4ccccc4Cl)CCNCC3)n2)C1	28µM*
Cc1cc(C)c2oc(C(=O)N(Cc3cccc(Cl)c3)C3CCS(=O)(=O)C3)cc(=O)c2c1 (centres undefined)	i
Cc1noc(C)c1Cn1cc2c3c(cccc31)[C@H](CC(C)C)N[C@H](C(=O)NCC1CC1)C2	32µM*
Cn1ncc2c(C(=O)N3CCOCC3)cc(-c3cccnc3)nc21	i
O=C(NC1CCN(c2cc(-c3cccs3)[nH]n2)C1)c1ccc(F)cc1Cl (centres undefined)	16µM*
Cn1nnnc1SCC(=O)N(Cc1cccs1)c1ccc2c(c1)OCCO2	i
CCCNC(=O)N1CC[C@@H](CC(=O)O)[C@@H](CC2=NCCc3ccc(OC)cc32)C1	40µM*
COCCN(CC1CCN(Cc2ccccc2OC)CC1)C(=O)c1n[nH]c2c1CCC2	i
O=C(NCc1ccco1)C1CC(c2ccccc2)CN(C(=O)C2CCCC2)C1 (centres undefined)	i
CCOC(=O)C1CCCN(C(=O)c2ccc3nccn3c2)C1 (centres undefined)	i
CN(C)C[C@@H]1CN(c2ccccn2)C[C@H]1NC(=O)c1ccoc1	28µM*
CCN(CC)CCCNC(=O)C(=O)Nc1ccc2cc[nH]c2c1	i
O=C(CCNC(=O)c1ccc(Cl)cc1)NCc1ccc(C(F)(F)F)cc1	i
CC(C)Oc1cccc(-c2n[nH]c3c2CC(=O)N(c2ccccc2)C3)c1	i
CCn1cnc2c1c(=O)n(CC(=O)Nc1cc(OC)cc(OC)c1)c(=O)n2Cc1ccccc1	i
COc1ccc(CCNC(=O)c2c(C)noc2-c2cccs2)cc1OC	i
CC1CCN(C(=O)Cc2n[nH]c(=O)c3ccccc23)CC1	i
CCCCCCCCCCCC(=O)N/N=C/c1ccc(C(C)(C)C)cc1	i
c1cn(-c2ccc3cn[nH]c3c2)c(-c2cc3n(n2)CCCNC3)n1	i
Cc1ccc2[nH]c(=O)cc(C(=O)N3CCOC(CCCC(C)C)C3)c2c1 (centres undefined)	28µM*
SMILES	KDM5B inh
NCCc1cccc(CN2CCCC(COc3ccccc3F)C2)c1 (centres undefined)	i
Cc1nn2c(c1-c1ccccc1OCc1ccccc1)N(C(=O)CN1CCOCC1)CCC2	i
COc1ccc(-c2ccnc3nc(C4CCC4)nn23)cc1	i
COc1cccc(-c2ccc(=O)n(CC(=O)NCCc3ccc(OC)c(OC)c3)n2)c1	i
COCCNC(=O)N1CC=C(c2ccc(F)cc2)CC1	i
COc1ccc(-c2nc(-c3cccs3)sc2-c2ccc(OC)cc2)cc1	i
Cn1cc(CC(=O)N2CCCc3ncc(C(=O)Nc4cccc(F)c4)cc32)c2ccccc21	32µM*
N#Cc1ccc(OCCSCc2cccc(F)c2)cc1	i
CCOc1ccc(C(=O)N2CCC3(CC2)N(C)C(=O)CS3(=O)=O)cc1	i
COc1cccc(CNC(=O)Cn2ccn3nc4c(c3c2=O)CCCC4)c1	25µM*
CCc1ccc(C(=O)c2cnc3cc(OC)c(OC)cc3c2N2CCOCC2)cc1	i
COc1cccc(CC2CN(Cc3ccc(F)cc3OC)CCO2)c1 (centres undefined)	i
COc1ccc(/C=C(\NC(=O)c2ccc(OC)cc2)C(=O)OCCC(C)C)cc1	i
CC(=O)N1CCCC2(C1)CN(C)c1ccc(C(=O)NCCOc3ccccc3)cc12 (centres undefined)	32µM*
Cc1ccc2oc([C@H]3CCN(Cc4ccc(C(F)(F)F)cc4)C3)nc2c1	i
CCn1cnnc1CC1CCN(C(=O)c2ccccc2)CC1	i
Cc1cc(C)c2[nH]c(C(=O)NCc3nc(-c4ccccn4)no3)c(C)c2c1	i
Cc1ccc(C)c(NC(=O)c2cc3n(n2)CC(c2ccc(Cl)cc2)OC3)c1 (centres undefined)	28µM*
CCC(NC1CCN(C(=O)c2ccccc2)CC1)c1ccnn1C (centres undefined)	i
COC(=O)c1ccc(/C=C/C(=O)c2cccs2)cc1	i
O=S(=O)(N[C@H]1CO[C@H]2[C@@H]1OC[C@@H]2n1nnnc1Oc1ccc(-n2cncn2)cc1)c1cccs1	18µM*
Cc1cc(/C=C(/C#N)C(=O)OC(C)C)cc(C)c1OC(F)F	i
CC(C)CNC(=O)c1cc(-c2ccccc2F)no1	i
Cc1ccc(-n2ncc3c2ncn2nc(-c4cccs4)nc32)c(C)c1	i
Cn1cc(CN2C[C@@H](F)[C@@H](OCc3nc4ccccc4[nH]3)C2)c2ccccc21	i
CC(C)(C)c1coc([C@@H]2COCCN2Cc2ccc(C(=O)O)cc2)n1	i
